Source: PubChem BioAssay
LmPK inh: blocks Leishmania mexicana pyruvate kinase activity; Q27686; purified LmPK, Kinase-Glo ATP luminescence, 1 h; Potency, µM (top dose mostly 57.5 µM), without a hit: at the top dose activity change, negative = inhibition, usual class: inhibitors; 290,000 tested, 0.37% active; note: potency is the fitted concentration of half-maximal effect; % is set by controls: 0 for no effect and ±100 for the full control effect
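Purified LmPK (0.1 nM) with 0.5 mM PEP and 0.1 mM ADP in imidazole buffer pH 7.2 with MgCl2/KCl, 1 h at room temperature. ATP formed was read by luciferase luminescence and normalized to no-enzyme and uninhibited controls.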
Cycloheximide cs: counter-screen hit for Shiga toxin inhibitors, cycloheximide; max response, %; 300,000 tested, 12% active; cell reporter, cycloheximide protein synthesis inhibition counterscreen; in the data active = max response mostly above about 13%, no sharp cut-off; inactive = mostly below about 14%; note: read at 38.3 µM for the half of the compounds with a filed dose; 0% is about no effect
Shiga toxin inh: blocks Shiga toxin action in Vero cells; Vero cells, Shiga toxin protein synthesis inhibition reporter; inhibition, % at 38.7 µM; 290,000 tested, 9.2% active; in the data active = inhibition mostly above about 28%, no sharp cut-off; inactive = mostly below about 43%; note: 0% is about no effect
RE007 growth inh: less growth of the S. pombe RE007 Vpr strain. S. pombe RE007 Vpr strain, BacTiter-Glo ATP luminescence, 24 h. Potency, µM (series often up to 92.2 µM), inactives show top-dose activity change, negative = less growth, hits mostly inhibitors. 360,000 tested, 0.21% active. AID 651644; active = well fitted falling curve with a large enough effect; inconclusive = small, poorly fitted or top-dose-only effect; inactive = no such curve, though single readings can be large or run the other way; note: potency is the fitted concentration of half-maximal effect; % is set by controls: 0 for no effect and ±100 for the full control effect; nearly all actives have a fitted effect of over 50% in size
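Fission yeast strain RE007, carrying one chromosomally integrated HIV-1 vpr copy, was seeded at OD 0.01 in PMG+AL medium with 23 nL pinned compound. After 24 h at 30 °C and 99% humidity, viability was read by BacTiter-Glo luminescence.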
Tb PYK inh: T. brucei pyruvate kinase inhibition. 410,000 tested, 0.12% active. Q57TT1. Potency, µM (titrated, usually from 76.8 µM), for inactives: top-dose activity, negative = inhibition, hits mostly inhibitors. TbPYK enzyme, Kinase-Glo Plus ATP luminescence, 45 min; note: potency is the fitted concentration of half-maximal effect; % is set by controls: 0 for no effect and ±100 for the full control effect; nearly all actives have a fitted effect of over 50% in size
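In this concentration-response screen, enzyme-free wells defined baseline while DMSO plates tracked drift. Each reaction combined TbPYK, substrate, compound and 130 uM ADP for 45 min at room temperature. Kinase-Glo Plus luminescence gave the signal.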
FBPA Giardia inh: blocks Giardia fructose-bisphosphate aldolase activity. Potency, µM (top dose mostly 59.6 µM), inactives show at the top dose activity, negative = inhibition, actives largely listed as inhibitors. purified Giardia FBPA. 290,000 tested, 0.71% active. A8B2U2; note: potency is the fitted concentration of half-maximal effect; % is set by controls: 0 for no effect and ±100 for the full control effect; nearly all actives have a fitted effect of over 55% in size
Target sequence (A8B2U2 whole entry, looked up): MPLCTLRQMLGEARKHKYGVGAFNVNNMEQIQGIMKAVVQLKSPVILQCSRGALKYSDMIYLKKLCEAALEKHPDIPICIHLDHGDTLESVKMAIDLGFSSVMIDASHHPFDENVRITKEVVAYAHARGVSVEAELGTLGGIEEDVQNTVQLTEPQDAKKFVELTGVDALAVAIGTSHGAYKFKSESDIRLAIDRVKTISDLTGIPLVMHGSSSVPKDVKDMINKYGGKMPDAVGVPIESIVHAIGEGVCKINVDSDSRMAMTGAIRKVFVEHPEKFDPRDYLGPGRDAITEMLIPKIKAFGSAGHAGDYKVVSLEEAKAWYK
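Giardia FBPA (40 nM reagent) was preincubated 10 min at RT with compound (up to 57.5 uM final), then substrate plus GAPDH/TPI/NAD/arsenate coupling system with diaphorase/resazurin was added; resorufin fluorescence (525/598 nm) was read after 20 min.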
* = called active by the depositor; ? = inconclusive; . = not tested or not shown; [ ] = dose if it differs, or a comment. The sample as a whole holds a higher share of hits than the screen did. Unless noted, calls come from the whole dose curve; as a rule, active = well fitted curve in the direction sought with a large enough effect; inconclusive = small, poorly fitted or top-dose-only effect, or another doubt; inactive = no such curve, though single readings can be large; an effect the other way counts as inactive or inconclusive.

SMILES	LmPK inh	Cycloheximide cs	Shiga toxin inh	RE007 growth inh	Tb PYK inh	FBPA Giardia inh
CCOc1ccc2c(=O)c(Oc3ccccc3OCC)coc2c1	3.4%	10.2	20.0	11.3%	-0.2%	1.3%
COc1ccc(C2=NN(CC(=O)Nc3ccccc3C)C(=O)CC2)cc1	-4.7%	11.7*	12.3	-12.0%	4.2%	0.9%
O=C(N/N=C/c1ccccc1F)c1ccccc1OCc1ccccc1	3.8%	20.2*	74.5*	-7.4%	-2.5%	-1.3%
CCNc1nc2ccccc2[nH]1	1.7%	5.4	-10.0	9.7%	7.4%	0.3%
c1ccc2cc(C3N4CCCN34)ccc2c1 (stereo unspecified)	16.7%	23.6*	24.3	-12.4%	-1.5%	-1.2%
CCOC(=O)c1[nH]c(C)c(CC(C)C)c1C	-1.2%	20.4*	28.2	1.0%	5.1%	-6.4%
CC(NC(=O)c1csc2ccccc12)C1CCCO1 (stereo unspecified)	-3.9%	32.2*	62.9*	0.2%	-7.4%	0.3%
O=C(Nc1ccccn1)C1CCN(c2ncnc3c2nc2n3CCCCC2)CC1	-1.0%	13.2	-9.9	0.9%	4.3%	6.3%
COc1ccc(OCc2csc(N)n2)cc1	3.7%	36.0*	85.7*	4.8%	3.3%	4.5%
Fc1cccc(C[n+]2csc3ccccc32)c1	0.5%	2.4	9.1	22.0%	?	-24.5%
C/C(=N\NC(=O)c1cc(C(C)(C)C)[nH]n1)C12CC3CC(CC(C3)C1)C2	2.4%	22.7*	19.4	-7.6%	-2.6%	1.7%
CCc1ccccc1NS(=O)(=O)c1ccc2c(c1)CCCN2C(=O)C1CCC1	.	.	.	.	-9.0%	.
O=C(Nc1cccc(F)c1)Nc1ccnn1C1CCN(C(=O)c2ccccn2)CC1	-4.3%	23.0*	42.1*	-1.0%	-7.9%	.
O=C(NCc1ccccc1)c1cncc(Br)c1	-2.8%	12.6	3.1	-23.8%	-6.7%	2.7%
COc1ccc(C2Nc3ccccc3C(=O)N2c2ccc(C)cc2)cc1Cn1cc([N+](=O)[O-])cn1 (stereo unspecified)	7.4%	38.3*	50.2*	8.4%	-1.9%	0.6%
CCCCC/C=C\C[C@@H]1O[C@H]1C(O)/C=C\C/C=C\CCCC(=O)O (stereo partly specified)	.	.	.	.	.	0.4%
CCn1c(SCc2nc(-c3ccccc3)no2)nnc1-c1ccco1	-0.1%	9.9	11.1	16.5%	-13.3%	4.8%
CC1CCN(c2cc(N3CCOCC3)c([N+](=O)[O-])cc2F)CC1	4.9%	-3.1	5.2	-3.6%	-3.9%	2.3%
CCc1nc2ccc(C(=O)NCc3ccc4c(c3)OCO4)cn2c1N(C)C(=O)Cc1ccccc1	.	.	.	4.1%[18.4 µM]	-6.9%	.
Cc1cc(Oc2c(C(F)(F)F)oc3c(CN4CCC(C)CC4)c(O)ccc3c2=O)cc(C)c1Cl	.	.	.	.	2.3%	.
CCc1ccc(NC(=O)CSc2ncc(S(=O)(=O)c3cc(C)ccc3C)c(=O)[nH]2)cc1	.	.	.	.	2.4%	.
CCOc1ccc(CCNC(=O)CSc2nc3ccccc3nc2Cc2ccc(C)cc2)cc1OCC	.	.	.	.	-2.0%	.
CC(=O)c1ccc(NC(=S)NC2CCCC(C)C2C)cc1 (stereo unspecified)	3.9%	17.1*	48.1*	-0.9%	1.4%	1.0%
O=C(NC(=S)N1CCCc2ccccc21)c1ccc(Cl)cc1	0.2%	52.2*	73.3*	-14.1%	-17.9%	-29.5%
CC(C)N(C(C)C)S(=O)(=O)c1ccc(Cl)nc1	5.0%[11.5 µM]	10.6	-8.5	-12.5%	-1.2%	4.2%
COc1ccc(C2/C=C\CN([S+](=O)([O-])c3ccc4ccccc4c3)C(C)C(=O)N2Cc2ccc(F)cc2)cc1 (stereo unspecified)	.	84.1	148.5*	.	.	-2.7%
COc1ccc2c(c1OC)C(=O)N1c3ccccc3COC21 (stereo unspecified)	-14.4%	41.2*	80.2*	-19.6%	-1.2%	-9.1%
